# Data: PubChem BioAssay AID1347048 (National Center for Advancing Translational Sciences (NCATS), 2019)
# Screen size: about 76,000 compounds; about 1,200 (1.6%) were called active. Another 4% or so got no clear call; they are omitted. The full list was thinned out, with actives kept by preference. Values without a mark were called inactive. The call rests on the fitted dose curve.
# Target: Atrial natriuretic peptide receptor 1 (Homo sapiens) (UniProt P16066)
# Experiment: Natriuretic polypeptide receptor (hNpr1) antagonism - Primary qHTS; further: nearly all actives have a fitted effect of over 60% in size
# Conditions: HEK293 hNpr1 GloSensor cGMP, ANP-stimulated luminescence; series mostly up to 46.3 µM; activity change, negative = inhibition: at the top concentration
# Description: Pruritus or itch, is an irritating skin sensation that creates a need to scratch, and ranges from mildly unpleasant and passing to acute and persistent sensations. […] Conventional treatments include topical anti-inflammatory agents, anti-histamines, and emollients, which are aimed at managing the itchy sensation and not the underlying disease. The treatment of pruritus remains a diagnostic and therapeutic challenge. Neurotransmission in the spinal cord from primary pruriceptors to second order neurons is a necessary step that eventually results in the sensation of itch. At this synapse, primary pruriceptors use the neuropeptide natriuretic polypeptide B (NppB) to activate its cognate receptor Natriuretic polypeptide receptor 1 (Npr1) on second order neurons. Inhibition of this step is a new potential strategy to inhibit acute and chronic itch. In order to identify small molecular compounds that can inhibit the Npr1 receptor we developed a high-throughput assay to probe inhibition of the receptor guanylate cyclase Npr1. The assay was designed taking advantage of Promega's GloSensor[TM] technology (Fan, F. et al. 2008). It involves the expression of a cyclic guanosine monophosphate (cGMP) biosensor, comprised of a firefly luciferase variant that was coupled to the cGMP binding domain of human phosphodiesterase 5A, and loading of cells with a cell-permeable luciferase substrate to monitor cGMP production by Npr1 in real time in live cells. In detail, we generated human embryonic kidney 293 cells stably expressing the human Npr1 and the cGMP GloSensor[TM] pGS-40F. Stimulating these cells with the Npr1 agonists human NppA or NppB, luciferase-induced light production could be detected in a dose-dependent manner. We also generated HEK293 cells stably expressing human Npr2 and pGS-40F and cells only expressing pGS-40F to conduct secondary counter screens. In these cells, NppC or sodium nitroprusside were used to stimulate Npr2 or soluble guanylate cyclase which is endogenously expressed in HEK293 cells, respectively. REFERENCE F. Fan, B. F. Binkowski, B. L. Butler, P. F. Stecha, M. K. Lewis, K. V. Wood, Novel genetically encoded biosensors using firefly luciferase. ACS Chem. Biol., 2008, 3: 346-351 .
# PROTOCOL TABLES (as described by Inglese J, Shamu CE and Guy RK. 2007) SEQUENCE No. (e.g., 1, 2, 3, etc.); […] (e.g., Cells, Incubation, Reagent, etc.); VALUE and DESCRIPTION. GLOSENSOR PROTOCOL 1. Cells. Seed 1500 HEK293 cGMP-sensor cells expressing hNpr1 per well in 4uL into Greiner 1536-well white/solid bottom high base, tissue culture-treated plates. 2. Incubation. Incubate plated cells at 37C in 5% CO2, 95% RH overnight. 3. Reagent. Add 1uL per well GloSensor reagent from Promega (2% final concentration) or CO2 independent media vehicle control to respective columns of Greiner 1536-well plates. 4. Incubation. Incubate plated cells at room temperature for 2 h, protect from light. 5. Compounds. Library compounds and A-71915 control added at 23 nL per well, transferred by Pin Tool. 6. Incubation. Incubate plated cells for 30 min. at room temperature, protect from light. 7. Detector. GloSensor baseline pre-read luminescence measured using CCD-based camera (Viewlux). 8. Compound. Add 1uL of hNppA peptide to 0.1 nM final concentration to stimulate hNpr1 or CO2 independent media as vehicle control. 9. Incubation. Incubate treated cells at room temperature for 20 min., protect from light. 10. Detector. GloSensor post-hNppA luminescence measured using CCD-based camera (Viewlux). NOTES (numbers refer to Sequence numbers above) 1. HEK293 cells expressing hNpr1 and GIP/pGS-40F grown to 85-95% confluence (48-72 h) in T175 culture flasks (CO2 independent media supplemented with 10% FBS, 1% Pen/Strep antibiotics and 1 ug/mL puromycin). Trypsinize and harvest cells from T175 culture flasks and filter through 40 um cell strainer. Cells counted with Invitrogen Countess (30,000,000 - 50,000,000 cells/flask). […]
# On the % scale 0 is the no-effect control and ±100 the full control effect; potency means the concentration at half of the fitted maximal effect.
# Atrial natriuretic peptide receptor 1 (Homo sapiens), sequence (P16066 whole entry, looked up): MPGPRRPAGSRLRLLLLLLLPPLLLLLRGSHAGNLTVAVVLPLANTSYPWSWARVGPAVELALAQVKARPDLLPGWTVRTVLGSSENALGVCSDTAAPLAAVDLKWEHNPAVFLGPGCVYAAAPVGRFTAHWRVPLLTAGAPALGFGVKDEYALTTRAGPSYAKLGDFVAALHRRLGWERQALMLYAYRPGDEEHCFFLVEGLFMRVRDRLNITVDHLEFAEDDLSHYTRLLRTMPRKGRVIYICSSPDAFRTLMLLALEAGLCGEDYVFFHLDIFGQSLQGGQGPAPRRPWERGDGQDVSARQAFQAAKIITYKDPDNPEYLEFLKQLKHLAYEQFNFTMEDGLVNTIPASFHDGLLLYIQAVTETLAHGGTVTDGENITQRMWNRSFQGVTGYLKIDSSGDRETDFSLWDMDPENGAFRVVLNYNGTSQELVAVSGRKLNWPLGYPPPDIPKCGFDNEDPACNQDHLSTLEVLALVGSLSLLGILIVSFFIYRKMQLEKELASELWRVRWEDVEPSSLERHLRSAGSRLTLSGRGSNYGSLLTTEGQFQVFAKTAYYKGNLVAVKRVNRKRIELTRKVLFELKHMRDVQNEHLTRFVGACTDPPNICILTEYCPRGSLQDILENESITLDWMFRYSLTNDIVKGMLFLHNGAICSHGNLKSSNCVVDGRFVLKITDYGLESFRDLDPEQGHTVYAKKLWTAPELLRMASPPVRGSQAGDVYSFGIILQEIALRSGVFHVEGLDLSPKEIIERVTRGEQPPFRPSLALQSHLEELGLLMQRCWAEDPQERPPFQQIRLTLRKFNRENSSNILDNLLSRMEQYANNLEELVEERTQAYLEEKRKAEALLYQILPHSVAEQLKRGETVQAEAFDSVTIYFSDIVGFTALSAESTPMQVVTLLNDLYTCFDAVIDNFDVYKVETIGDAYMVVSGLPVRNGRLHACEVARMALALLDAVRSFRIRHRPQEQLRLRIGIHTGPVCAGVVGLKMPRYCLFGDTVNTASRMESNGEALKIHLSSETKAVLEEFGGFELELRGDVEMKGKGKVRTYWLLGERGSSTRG
SMILES,"activity change, negative = inhibition",Potency
COc1ccc(C(=O)N2CCCC(n3cc(-c4nc(C5CC5)no4)nn3)C2)cc1 (stereo not given),2.3%,–
CC1=NS(=O)(=O)N(C)C=C1C(=O)OCc1nc(-c2ccc(C)cc2)no1,–,10 µM (active)
Cn1cnc(S(=O)(=O)N2CCCC(Cc3noc(-c4cnccn4)n3)C2)c1 (stereo not given),-0.0449%,–
O=C1CCCCCN1C1CCN(Cc2ccc(C(F)(F)F)cc2)CC1,-16.4%,–
COc1ccc(C)cc1NC(=O)Nc1cccc(-c2ccc(N3CCCCC3)nn2)c1,–,10 µM (active)
COc1ccc(-c2cc(N3CCN(C(=O)c4cc(OC)cc(OC)c4)CC3)n[nH]2)cc1,-13.1%,–
Cc1ccc(C2Cn3nnc(C(=O)N4CCC(C(=O)Nc5ccc(Cl)cc5)CC4)c3CO2)cc1 (stereo not given),-25.5%,–
Cc1noc(C)c1-c1cc(-c2ccccc2Oc2ccccc2)cn2cncc12,–,28.2 µM (active)
O=C(Cc1ccc(F)cc1)NC1CCN(c2cc(-c3ccc(Cl)cc3)[nH]n2)CC1,-5.64%,–
CCOc1ccc(CC(=O)N2CCC(Cc3nc(-c4cnccn4)no3)CC2)cc1,0.667%,–
Cc1ccc(C2Cn3nnc(C(=O)N4CCN(C(=O)COc5cccc(C)c5)CC4)c3CO2)cc1 (stereo not given),4.44%,–
O=C(Cc1ccc(F)cc1)N1CCC2(CC1)NC(=O)N(c1ccccc1)N2,-1.52%,–
CN(C)Cc1cn2c(=O)n(C)cc(-c3cccc(OCc4ccccc4)c3)c2n1,-2.84% [at 70.6 µM],–
COCC1CN(Cc2ccc(OC)c(OC)c2Cl)CC12CCNCC2 (stereo not given),0.762%,–
COc1ccc(-n2nc(C)c([C@@H]3C=C[C@@H](NC(=O)Nc4ccccc4)C3)c2C)cc1,–,14.1 µM (active)
CN(C)c1cccc(-c2cn(C)c(=O)n3cc(COc4ccc(Cl)cc4)nc23)c1,-2.64% [at 70.6 µM],–
Cc1ccc(-c2nnc(C3CN(C(=O)CCc4ccccc4)CC34CCOCC4)o2)cc1 (stereo not given),-0.877%,–
CN1CCCCCC(O)c2cc(C(=O)NCc3ccc(F)cc3)ccc21 (stereo not given),-12.6%,–
O=C1N(Cc2ccc(F)cc2)C[C@H]2CN(Cc3ccncc3F)CCN12,-5.47% [at 70.6 µM],–
CC(C)c1noc(-c2cn(C3CCN(C(=O)c4cccc(C#N)c4)CC3)nn2)n1,0%,–
Cc1cn2nc(C(=O)NCC(C)c3ccccc3)cc2c(N2CCCC2)n1 (stereo not given),16.1%,–
CCNc1cc(N2CCC(CCC(=O)N3CCc4ccccc4C3)CC2)ncn1,–,11.2 µM (active)
O=C(c1ccc(Br)cc1)N1CCN(c2cc(-c3ccccc3)[nH]n2)CC1,-23.3%,–
Cc1ccccc1-n1nc(C)c(CCC(=O)NC(C)C)c1Oc1cccc(F)c1,-3.9%,–
O=C(Nc1cccnc1)c1ccc2c(c1)OCCN(c1ccccc1)C2,-21.2% [at 70.6 µM],–

SMILES,"activity change, negative = inhibition",Potency
COc1cccc(CC(=O)N2CCCC(c3nc(-c4cccnc4)no3)CCNC(=O)CC2)c1 (stereo not given),3.71%,–
O=C(c1ccc(F)cc1Cl)N1CCC(n2cc(-c3nc(-c4ccccc4)no3)nn2)C1 (stereo not given),–,3.98 µM (active)
CC(C)(C)c1csc(NC(=O)c2ccc3c(c2)OCCN(C2CCC2)C3)n1,–,31.6 µM (active)
CC(C)N1Cc2cc(C(=O)Nc3cccc4c3CCCC4)sc2C1,-13.9%,–
Cc1cccc(CN2CCCCCCNC(=O)[C@@H]3CCC[C@@H]32)c1,-14%,–
O=C(C[C@@H]1CCNC[C@@H]1Cc1cc(CC2CCCCC2)on1)N1CCOCC1,-1% [at 70.6 µM],–
COc1ccc(CC(=O)N2CCC(Cc3nc(-c4cnccn4)no3)CC2)cc1Cl,1.04%,–
CCOCCOc1cccc(C(=O)N2CCC3(CCOCC3)CC2)c1,-1.4%,–
CCOc1ccccc1C(=O)NCc1nnc2cc(-c3nc(C)no3)ccn12,-0.0068%,–
COc1cccc(-c2noc(CC3CCN(C(=O)c4ccc(F)cc4)CC3)n2)c1,–,5.62 µM (active)
COc1ccc(-c2cn3c(n2)CO[C@@H](CNCc2ccc(F)c(F)c2)C3)cc1,-22.7% [at 70.6 µM],–
Cc1nn2c(c1-c1ccccc1-c1ccccc1)N(CC1CC1)CCC2,–,2.82 µM (active)
Cc1ccnc(N2CCC(c3nnc(-c4ccc(F)cc4)o3)CC2)n1,4.7%,–
COc1ccc(CC(=O)N2CCC3(CC2)CC(O)CCO3)cc1OC (stereo not given),6.61%,–
O=C1c2cnc(-c3ccc(Cl)cc3)nc2OCCN1Cc1ccccc1,–,31.6 µM (active)
O=C(Cc1ccc(F)cc1)N1CCCC(c2nn(-c3ccc(Cl)cc3)c(=O)[nH]2)C1 (stereo not given),8.11%,–
O=C([C@H]1CCC[C@H](O)C1)N(CCC1=CCCCC1)Cc1ccccc1,0.789%,–
O=C(c1ccccc1)N1CCC(C(=O)N2CCC(Cc3nc(-c4ccc(F)cc4)no3)CC2)CC1,–,11.2 µM (active)
CN(C)CCN(C)c1ccc(-c2nc(-c3ccccc3F)no2)cn1,5.41%,–
CCOc1ccc(CC(=O)N2CCCC3(C2)Nc2cccnc2NC3=NC2CCCC2)cc1 (stereo not given),-2.91%,–
Fc1ccc(-c2cnc3n[nH]c(-c4ccc5c(c4)OCO5)c3n2)cc1,-3.46% [at 70.6 µM],–
COc1ccc(CN2C(=O)CO[C@H]3CN(C(=O)C4CC4)C[C@H]32)cc1,2.94% [at 70.6 µM],–
CCc1nc(-c2c3n(c(=O)n(CCc4ccc(OC)cc4)c2=O)CCCC3)no1,0.924%,–
COc1ncccc1Nc1cnc2ccc(N3CCOCC3)nn12,-10.5% [at 70.6 µM],–
CN(Cc1ccccc1)C(=O)C1(C)CCCc2cnc(Nc3cccnc3)nc21 (stereo not given),-21.7% [at 70.6 µM],–
